In the library only some 2.8% were active in any assay of this set; here they are far more common.
D3 ag: activates the human D3 dopamine receptor; D3R DiscoveRx beta-arrestin cells, luminescence, 90 min; max activation, %; 410,000 compounds, 0.58% hits; AID 652048; in the data active means max activation above about 30%
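Cells at 1500/well, incubated overnight, then treated with pinned compounds (dopamine as control) for 90 min at 37 degrees C. DiscoveRx reagent added for 30 - 60 minutes at room temperature; luminescence read.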
DRD3 antagonist: D3 dopamine receptor (human) antagonism. max response, negative = inhibition, %. P35462. AID 652054. 360,000 compounds, 2.5% hits. D3R cells, DiscoveRx beta-arrestin luminescence, antagonist mode; hits give low values; in the data active means max response below about -50%; inconclusive means no clear call, values can overlap the other calls
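Cells plated overnight at 1500 cells/well, then exposed to library compounds with dopamine controls for 90 minutes at 37 degrees C. DiscoveRx reagent added for 30–60 minutes at room temperature; luminescence read, quantitative HTS format.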
PTHR1 ag: PTHR1 (human) receptor agonism; Q03431; 410,000 compounds, 0.075% hits; Potency, µM (series often up to 115 µM), actives largely listed as activators; HEK293 GP2 PTHR1 cells, GloSensor cAMP luminescence, 1 h; further: nearly all actives have a fitted effect of over 55% in size
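HEK-293-derived GP2 cells expressing PTHR1 and a GloSensor cAMP reporter, 3,000/well, plated overnight, given luciferin plus IBMX (each 0.5 mM as added) for 1 h at 37 °C, then compound for 1 h at 37 °C. Luminescence was read after 15 min at room temperature.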
CBFb-RUNX1 inh: inhibitors of human CBF-beta and RUNX1 interaction | AlphaScreen CBFb-His/RUNX1-biotin binding, biochemical | Q01196+Q13951 | 230,000 tested, under 10 active | Potency, µM (doses to about 59.8 µM), most hits filed as inhibitors | AID 1477
Target sequence (Q01196 whole entry, looked up): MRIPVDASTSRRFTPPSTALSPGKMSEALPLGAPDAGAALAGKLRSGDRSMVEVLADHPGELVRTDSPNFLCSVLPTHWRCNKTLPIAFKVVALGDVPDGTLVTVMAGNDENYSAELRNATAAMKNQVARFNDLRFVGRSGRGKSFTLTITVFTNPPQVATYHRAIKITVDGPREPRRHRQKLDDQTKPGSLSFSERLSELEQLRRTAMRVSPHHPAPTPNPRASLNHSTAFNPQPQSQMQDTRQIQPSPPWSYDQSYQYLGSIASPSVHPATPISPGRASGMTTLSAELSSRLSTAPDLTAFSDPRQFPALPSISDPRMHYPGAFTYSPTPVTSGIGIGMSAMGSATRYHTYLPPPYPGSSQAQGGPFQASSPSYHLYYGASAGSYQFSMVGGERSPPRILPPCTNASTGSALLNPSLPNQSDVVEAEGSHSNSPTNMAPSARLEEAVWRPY
Target sequence (Q13951 whole entry, looked up): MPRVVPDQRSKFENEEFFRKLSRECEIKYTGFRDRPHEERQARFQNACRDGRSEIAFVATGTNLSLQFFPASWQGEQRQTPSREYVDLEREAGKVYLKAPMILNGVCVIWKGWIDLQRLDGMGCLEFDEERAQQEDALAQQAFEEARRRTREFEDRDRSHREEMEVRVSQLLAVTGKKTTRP
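Proteins preincubated together for 20 min at RT before compound addition; 15 min later, nickel and streptavidin beads were added and left 90 min prior to AlphaScreen measurement.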
MBNL1 CUG block: MBNL1-poly(CUG) RNA binding inhibition; Q9NR56; TR-FRET MBNL1-His/biotin-(CUG)12 binding, 665/545 ratio; Potency, µM (doses to about 57.5 µM), most hits filed as inhibitors; 280,000 compounds, 0.036% hits; active means well fitted inhibition curve with a large enough effect in the signal ratio, with a control signal flat, not every such curve was filed as active; inconclusive means small, poorly fitted or top-dose-only effect, or effect the other way, or a change in a side signal; inactive means no such curve, though single readings can be large or run the other way; the % refers to the signal ratio
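MBNL1-His + Biotin-(CUG)12, cpd titration 92 nM–58 uM; Tb anti-His Ab 0.055 ng/ul, SA-XL665 5 nM (final); 60 min RT; ratiometric 665/545 nm, Ex 340 nm; normalized to buffer and full-complex controls.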
Integrin act MD: activators of alpha7 integrin expression for muscular dystrophy. alpha7betagal myoblasts, beta-gal FDG fluorescence, 48 h. Potency, µM (series often up to 38.3 µM), usual class: activators. 350,000 compounds, 0.064% hits; further: nearly all actives have a fitted effect of over 60% in size
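Alpha7betagal+/- myoblasts (passage 13) were plated 16-24 hr, then exposed to compounds (1:260 dilution of DMSO stock) for 48 hours at 37C. After MPER lysis, β-galactosidase reporter activity was read as FDG fluorescence (ex 480/em 540) after 30 minutes.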
Hits are given with their value; . = inactive; ? = inconclusive; / = no result given; [ ] = dose if it differs, or a comment. Unless noted, the call rests on the fitted dose curve; in most records, active means well fitted curve in the direction sought with a large enough effect; inconclusive means small, poorly fitted or top-dose-only effect, or another doubt; inactive means no such curve, though single readings can be large; an effect the other way counts as inactive or inconclusive.

SMILES	D3 ag	DRD3 antagonist	PTHR1 ag	CBFb-RUNX1 inh	MBNL1 CUG block	Integrin act MD
COCCNC(=O)C1(C)CCCN(Cc2csc3ccccc23)C1 (stereo not drawn)	.	?	.	/	/	/
Cc1ccc2nc(-c3ccc(NC(=O)COc4c(C)ccc(C)c4C)cc3)sc2c1	.	/	.	/	/	/
CC(C)CC(=O)NC(NC(=S)Nc1sc2c(c1C#N)CCCC2)C(Cl)(Cl)Cl (stereo not drawn)	.	-83	.	.	.	.
COc1ccc2[nH]c3c(c2c1)CCN1C(=O)N([C@@H](C)C(=O)NCc2ccc(C)cc2)C(=O)[C@]31C	31	.	.	/	.	?
C=CCNc1nnc(Cc2ccc(C(C)C)cc2)c(=O)[nH]1	.	.	.	/	.	.
O=C(CSc1ccc2ccccc2c1)Nc1ccc(S(=O)(=O)Nc2nccs2)cc1	.	.	.	.	.	.
CN[C@@H]1[C@@H](O[C@H]2O[C@H](CO)[C@@H](N)[C@H](O)[C@H]2O)O[C@H]2C[C@@H](N)[C@@H](O[C@H]3[C@H](O)[C@@H](O)[C@H](N)C[C@@H]3N)O[C@@H]2[C@@H]1O	.	/	/	/	/	/
N#C/C(=C1\SCC(c2ccccc2Cl)S1)n1ccnc1 (stereo not drawn)	.	/	/	/	/	/
Cc1ccc(N=C2C(=O)Nc3ccc(Br)cc32)cc1	.	-67	.	/	.	.
CCOC(=O)CC1C(=O)NCCN1S(=O)(=O)c1cccc(C(F)(F)F)c1 (stereo not drawn)	.	.	.	/	.	.
COc1ccc(OC)c(NCc2cccn2-c2nnc(N3CCCCC3)s2)c1	.	/	.	/	/	/
COc1cc(S(=O)(=O)N2CCOCC2)ccc1NC(=O)COC(=O)CC12CC3CC(CC(C3)C1)C2	.	-53	.	.	.	.
CCSc1nc2ccccc2n1CC(N)=O	.	.	.	.	.	.[7.66 µM]
CCNc1nc(-c2sc(NC(=O)C(C)(C)C)nc2C)c(-n2cc(-c3ccccc3)nn2)s1	31.3	.	.	/	/	/
Cc1ccc(OCCN2C(=O)c3ccccc3C2=O)c(C)c1	.	.	.	.	.	.
CCSc1cc(C2C(C#N)=C(N)OC(C)=C2C(=O)OC)c(C)o1 (stereo not drawn)	.	-67	.	.	.	.
COc1ccc(NC(=O)c2ccc(CN3CCc4ccccc4C3)cc2)c(OC)c1	.	-101	.	/	.	.
Cc1ccc(N2C(=O)C(CC(=O)Nc3ccc(F)cc3)N(Cc3ccc4c(c3)OCO4)C2=O)cc1 (stereo not drawn)	.	/	.	/	/	/
CCOc1ccc(NC(=O)CC2C(=O)N(c3ccccc3)C(=O)N2Cc2ccc3c(c2)OCO3)cc1 (stereo not drawn)	.	/	.	/	/	/
Cc1cc(Br)ccc1NC(=O)CNC(=O)CN(C)C1CCS(=O)(=O)C1 (stereo not drawn)	.	.	.	/	/	.
Cc1ccc(S(=O)(=O)NCCC(=O)NCc2ccccn2)cc1	.	.	.	/	/	.
COC(=O)C(=O)C/C(=N/Nc1ncnc2ccccc12)c1ccc(Cl)cc1	.	?	.	/	.	10µM
COCc1nnc(NS(=O)(=O)c2ccc([N+](=O)[O-])cc2)s1	.	-58	.	.	?	.
O=C(NCc1ccc(F)cc1)c1cccc2c1C(=O)c1ccc(N3CCC(Cc4ccccc4)CC3)cc1S2(=O)=O	43	.	.	/	/	.
CC1CCCCN1C(=O)c1cccc(NC2=C(Cl)C(=O)N(Cc3ccccc3)C2=O)c1 (stereo not drawn)	.	.	.	/	/	.
SMILES	D3 ag	DRD3 antagonist	PTHR1 ag	CBFb-RUNX1 inh	MBNL1 CUG block	Integrin act MD
COc1ccc(NC(=O)CSc2nc3c(cc2C#N)CN(C)CC3)cc1	.	.	.	.	?	.
CSCCCN1CCCC(CO)(Cc2ccc(F)cc2)C1 (stereo not drawn)	.	.	.	/	.	.
O=C(c1ccc2c(c1)OCO2)C1CCCN(Cc2ccccc2OC(F)F)C1 (stereo not drawn)	.	-63	.	/	.	.
COc1ccc(C(=O)/C=C/Nc2ccc([N+](=O)[O-])cc2C)c(OC)c1	32	.	.	.	.	.
Oc1ccc(Cl)cc1CNCc1ccc(F)c(F)c1	.	.	.	/	/	.
COc1ccc(NS(=O)(=O)c2cc(C)ccc2OC)cc1OC	.	-58	.	.	.	.
CC(C)(C)c1nnc(N/N=C/c2ccccc2)n(N)c1=O	.	.	.	.	.	.
CC(C)=N/N=C1/NC(=O)C(c2ccc(Cl)cc2)S1 (stereo not drawn)	.	-95.8	.	/	/	.
Cc1ccc(C)c(N2CCN(c3nc4ccc(Cl)cc4n4cnnc34)CC2)c1	.	/	?	/	/	/
O=C(Nc1ccc(Oc2ccc(NC(=O)c3ccco3)c(NC(=O)c3ccco3)c2)cc1)c1ccco1	.	-93	.	.	.	.
COc1ccc(C(=O)NCCc2nnc3ccc(SCC(=O)Nc4ccccc4F)nn23)cc1	.	.	.	/	.	.
CC1CCN(C(C)C(=O)Nc2ccccc2-c2ccccc2)CC1 (stereo not drawn)	.	-56	.	.	.	.
Cc1ccc(C2C(C(=O)c3cc4ccccc4o3)=C(O)C(=O)N2CCN2CCOCC2)cc1 (stereo not drawn)	.	.	.	/	.	.
CN(C)c1ccc(NC(=O)Cn2c(SCc3ccc(F)cc3)nc3cccnc32)cc1	.	/	50µM	/	/	/
OCC[C@@H]1C[C@H](O)[C@@H](O)[C@@]2(Cc3ccccc3CCO2)O1	.	.	.	/	.	.
Cn1c(=O)c(=O)n(C)c2cc(S(=O)(=O)Nc3ccc(Cl)c(C(F)(F)F)c3)ccc21	.	/	.	/	/	/
Fc1ccc2c(c1)Sc1ccc(Cl)cc1CC2N1CCN(CCC2OCCO2)CC1 (stereo not drawn)	.	-93	.	/	/	.
COc1ccc(C(=O)Nn2c(SCC(=O)c3ccccc3)nc3ccccc3c2=O)cc1	.	.	.	.	.	.
COc1ccco1	/	/	/	.	/	/
CCOC(=O)C(CN1CCCC1)c1ccccc1 (stereo not drawn)	.	.	.	/	/	.
Cc1ccc(OCC(O)CN2CCN(c3ccc(C)cc3)CC2)cc1 (stereo not drawn)	.	-87.9	.	/	.	.
CCCCn1c(N)c(N(C)C(=O)CCCn2c(=O)oc3ccccc32)c(=O)[nH]c1=O	.	.	.	/	/	.
Cc1cc(C(=O)N2CCC2(C)C(=O)NS(=O)(=O)c2cccc(OC(F)F)c2)nn1C (stereo not drawn)	74.0	.	.	/	/	/
Cc1cccnc1C(NC(=O)C1CCN(CCCc2ccccc2)CC1)c1ccc(F)cc1 (stereo not drawn)	.	-70.3	.	/	/	/
Cc1ccccc1-c1nc(C#N)c(N2CCCCC2)o1	.	.	.	/	.	.
CCOc1cc(/C=C2/NC(=O)NC2=O)cc([N+](=O)[O-])c1O	.	-85.6	.	.	?	.
COc1ccccc1-c1nnc(NC(=O)C(C)C)s1	.	-75	.	.	.	.
CC1=Nc2ccccc2/C1=C/c1sc(=N)n(-c2nccs2)c1O	.	-96	.	.	.	.

Screening results (PubChem)
